Results on 43 sequences are retold here after the supplement of paper PMC10681739.

For test [1], the target named is RUNX1 (UniProt Q01196). The test can be described thus: RUNX1 binding intensity (PBM fluorescence), RUNX1 alone (arbitrary fluorescence units); higher = stronger binding. The conditions noted are these: RUNX1 concentration 2 nM; ETS1 concentration 0 nM. As for the experimental part: (§1)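 Cooperative gcPBM on 36-bp genomic probes with neighbouring ETS1 and RUNX1 sites. Recombinant human RUNX1 (2 nM) was incubated alone or with ETS1 (25 nM) and detected with anti-RUNX1 antibody plus Alexa488 secondary. Values are medians over 4 replicate spots; the RUNX1+ETS1 data were normalised to the RUNX1-only data. The probes sit in constant array flanks that are not printed.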
RUNX1, sequence (Q01196 whole entry): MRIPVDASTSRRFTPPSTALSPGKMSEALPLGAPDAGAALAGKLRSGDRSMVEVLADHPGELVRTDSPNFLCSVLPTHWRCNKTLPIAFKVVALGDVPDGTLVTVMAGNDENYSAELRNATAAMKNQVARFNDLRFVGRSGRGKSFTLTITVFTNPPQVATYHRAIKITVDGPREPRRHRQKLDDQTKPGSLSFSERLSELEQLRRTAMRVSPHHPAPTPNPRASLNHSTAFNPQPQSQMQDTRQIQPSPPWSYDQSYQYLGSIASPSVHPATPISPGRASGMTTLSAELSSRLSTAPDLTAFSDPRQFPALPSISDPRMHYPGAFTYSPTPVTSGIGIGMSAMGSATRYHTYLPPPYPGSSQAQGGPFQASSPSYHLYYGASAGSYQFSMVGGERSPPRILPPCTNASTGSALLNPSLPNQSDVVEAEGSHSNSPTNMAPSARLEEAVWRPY

The target in test [2] is T1, ETS1 (UniProt P14921).
T1 sequence: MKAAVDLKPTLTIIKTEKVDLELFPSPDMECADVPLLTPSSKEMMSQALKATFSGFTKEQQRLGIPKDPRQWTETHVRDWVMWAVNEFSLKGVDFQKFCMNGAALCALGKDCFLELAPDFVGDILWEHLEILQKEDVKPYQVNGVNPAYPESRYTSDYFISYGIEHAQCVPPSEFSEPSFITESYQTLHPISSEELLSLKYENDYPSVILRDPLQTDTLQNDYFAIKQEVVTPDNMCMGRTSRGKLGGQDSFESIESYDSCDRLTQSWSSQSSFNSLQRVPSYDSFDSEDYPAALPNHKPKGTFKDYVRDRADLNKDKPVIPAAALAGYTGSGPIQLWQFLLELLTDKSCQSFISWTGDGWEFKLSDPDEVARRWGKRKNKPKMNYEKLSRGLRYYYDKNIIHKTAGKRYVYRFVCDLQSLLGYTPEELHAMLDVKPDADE
In words: ETS1 binding intensity (PBM fluorescence) in presence of RUNX1, normalised to ETS1-only experiment (arbitrary fluorescence units); higher = stronger binding. The following applies: ETS1 concentration 1 nM; RUNX1 concentration 25 nM.

In test [3] the target is RUNX1 (UniProt Q01196). The test can be described thus: RUNX1 binding intensity (PBM fluorescence) in presence of ETS1, normalised to RUNX1-only experiment (arbitrary fluorescence units); higher = stronger binding. The conditions noted are these: RUNX1 concentration 2 nM; ETS1 concentration 25 nM. The protocol:
as §1
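Throughout, for RUNX1 binding intensity (PBM fluorescence) in presence of ETS1, normalised to RUNX1-only experiment: Full-length recombinant human ETS1 or RUNX1 bound to double-stranded 36-bp genomic probes on microarrays, detected by protein-specific primary antibody and Alexa488 secondary, spot fluorescence as median of four replicate spots.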
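Throughout, for RUNX1 binding intensity (PBM fluorescence), RUNX1 alone: Full-length recombinant human RUNX1 bound to double-stranded 36-bp genomic probes on a high-density microarray, scored as Alexa488 fluorescence per spot via anti-RUNX1 antibody, median of four replicate spots.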

With AACAAACCGGATGGGGTTGCCACCCGCAATCTTGTC, the RUNX1 binding intensity in test [1] worked out at 826; in test [3], 2140. In test [2], the ETS1 binding intensity turned out to be 5130.

Take CCATATCTGGCTTCCTAAGGAGGAACCACAAACCGT: the values for the RUNX1 binding intensity in test [1] and in test [3] were 1040 and 1080, respectively. In test [2], the ETS1 binding intensity came out at 828.

Consider CAGCTGCTGACAGGAAAACCACAGTGGAAGGGGAAG, for which the RUNX1 binding intensity in test [1] was determined as 898; in test [3], 1050. For the same sequence, the ETS1 binding intensity in test [2] is 1550.

GCTGTCCGTTTCCGAGATGTTAATGCGGGATCTTGC: the RUNX1 binding intensity in test [1] turned out to be 920; in test [3] it was 988. Also, the ETS1 binding intensity in test [2] stood at 402.

As to CTTCTGAGAGGAGGATGTGGTCAGATACCTACAAAT, the RUNX1 binding intensity in test [1] turned out to be 854; in test [3], 1650. In test [2], the ETS1 binding intensity was found to be 7800.

Regarding GCCCCAGCGTTTCCTCTTACCCACAATGCCCCGCCC, the RUNX1 binding intensity is 1510 in test [1] and 2330 in test [3]. In test [2], the ETS1 binding intensity was 869.

As to TGGAAGAGGGCAGGAAGTGTTGTGGTCACTCCCACC, the RUNX1 binding intensity in test [1] stood at 856; in test [3], 1530. In addition, in test [2], the ETS1 binding intensity amounted to 28900.

CTAACAGCAGGAAGTGCTTGGTGGTTTAGCACCTCA: the RUNX1 binding intensity in test [1] came out at 664; in test [3], 1180. Further, the ETS1 binding intensity in test [2] worked out at 7150.

On to GTTCTCCACATCCTGTTCCGTAGCTGTGGTGCACCG, for which the RUNX1 binding intensity in test [1] was 3060; in test [3], 8880. Besides, the ETS1 binding intensity in test [2] was found to be 1780.

As to CTCTCTGGGCGGAAGGAACGCGGTCACCCTGAGAAA, the RUNX1 binding intensity in test [1] was found to be 833; in test [3] it was 871. The ETS1 binding intensity in test [2] is 968.

Regarding GGACTCTGGCAGGAAGCTGTTTGTGGTTGTCACACC, the RUNX1 binding intensity in test [1] turned out to be 796; in test [3], 1150. The ETS1 binding intensity in test [2] came to 11000.

For GAGACTTTCGCTTCCGGCTGCCGCAGGCGCTTCGCT, the figures for the RUNX1 binding intensity in test [1] and in test [3] were 710 and 1550, respectively. Also, the ETS1 binding intensity in test [2] amounted to 1700.

Turning to CCCAACCATTTCCGCCACACCTCCAACCCACTGCCG, the values for the RUNX1 binding intensity in test [1] and in test [3] were 2030 and 4660, respectively. The ETS1 binding intensity in test [2] is 542.

For GCTCCTCCCGGATATAAAGCCCCAAACCACGCCACT, the RUNX1 binding intensity in test [1] amounted to 1140; in test [3], 1410. In addition, in test [2], the ETS1 binding intensity was found to be 1610.

Take GGCTCGGCAAACATCCGGCTCCGCGGTGGAACGGGA: the RUNX1 binding intensity in test [1] is 785; in test [3], 1580. Further, the ETS1 binding intensity in test [2] is 1910.

For the sequence CTGTCTGCTTCCCGTGGCCAGCCCTGACCGCGGCCC, the RUNX1 binding intensity in test [1] came to 1060; in test [3], 1430. The ETS1 binding intensity in test [2] was found to be 621.

On to TTACGACACTTCCGGCGACGCCCCGCAGCCTTCACC, for which the results for the RUNX1 binding intensity in test [1] and in test [3] were 834 and 1880, respectively. The ETS1 binding intensity in test [2] turned out to be 2740.

In the case of GACTTGGGGGAAGTGGCTTGGTTTGCGTGGTTTCTC, the RUNX1 binding intensity worked out at 952 in test [1] and 1060 in test [3]. Further, the ETS1 binding intensity in test [2] came out at 546.

Turning to TTATTTCCGGTGTTGATCTTTTTAGTGGTACCAGGC, the RUNX1 binding intensity was determined as 1070 in test [1] and 2990 in test [3]. Moreover, the ETS1 binding intensity in test [2] was 3640.

Consider TCTCTTCCGTTCTCTGGTAGCTTTGTGGTAGCTTTG, for which the RUNX1 binding intensity in test [1] is 1350; in test [3], 2710. In addition, in test [2], the ETS1 binding intensity amounted to 534.

For the sequence AGCGTTGTCTTCCGGCCTCAACCACTCAGCGACCGG, the RUNX1 binding intensity in test [1] amounted to 751; in test [3], 1760. Besides, the ETS1 binding intensity in test [2] worked out at 10600.

With GCCGTGGGTACGACCGGAAGCCGCAGGTGGGTGAAG, the RUNX1 binding intensity in test [1] was 772; in test [3] it was 1540. The ETS1 binding intensity in test [2] stood at 35000.

Turning to TACTACTTACCAGCAGGATGTGGTCCCTGCCCACTG, the RUNX1 binding intensity came to 809 in test [1] and 1250 in test [3]. Besides, the ETS1 binding intensity in test [2] came to 7040.

On to CGGTTCCGGCGCCTGAAGTTTTAGCTGCGGTGGCGG, for which the RUNX1 binding intensity in test [1] stood at 794; in test [3], 1720. Also, in test [2], the ETS1 binding intensity worked out at 676.

Regarding AAGGCGGAGGAAGGGAAAATTGTGGTTGGGCAGAGG, the RUNX1 binding intensity was determined as 835 in test [1] and 887 in test [3]. Besides, the ETS1 binding intensity in test [2] is 742.

Consider CCCTCATCTTCCTGCTTCAGGCAGCTGTGGTTTACC, for which the results for the RUNX1 binding intensity in test [1] and in test [3] were 1070 and 1660, respectively. In test [2], the ETS1 binding intensity is 1550.

For ATGGCGAAGCAGGATGCCCTCAACCCACATACGGCA, the results for the RUNX1 binding intensity in test [1] and in test [3] were 1010 and 1000, respectively. Besides, in test [2], the ETS1 binding intensity was 927.

Take TATGTCTGACTTCCGCTCGTGGTTTCCATCTTAGCC: the values for the RUNX1 binding intensity in test [1] and in test [3] were 895 and 2850, respectively. Further, the ETS1 binding intensity in test [2] was 5230.

As for TAAGGATGTGTGGCTTCCAGATCAAAAACCGCAAAA, the figures for the RUNX1 binding intensity in test [1] and in test [3] were 7590 and 10600, respectively. Moreover, in test [2], the ETS1 binding intensity was found to be 3920.

On to CCGCCGACACACTTCCGGCGGCCACCACAGGGTATT, for which the RUNX1 binding intensity turned out to be 795 in test [1] and 1910 in test [3]. The ETS1 binding intensity in test [2] stood at 3660.

For GATGAAAGAGGAAGTTCTCAAACCACCTTGCCAGTG, the RUNX1 binding intensity was determined as 768 in test [1] and 1110 in test [3]. For the same sequence, the ETS1 binding intensity in test [2] amounted to 1490.

Turning to TGGCTTATCCTAACAGGAAGTGGTTTATCTGATCCT, the RUNX1 binding intensity was 767 in test [1] and 2390 in test [3]. Besides, in test [2], the ETS1 binding intensity is 31300.

Regarding CGACTTCCGTCCCTGGGTGGGATCGAACCACCAACC, the RUNX1 binding intensity came out at 1100 in test [1] and 2780 in test [3]. Further, in test [2], the ETS1 binding intensity was 540.

In the case of GCCGATGAGGAAGTGAGGGCCAACCACACTGCTCAG, the results for the RUNX1 binding intensity in test [1] and in test [3] were 878 and 749, respectively. In addition, the ETS1 binding intensity in test [2] came to 673.

Regarding CCCCTCGCCCTTCCGCATTGCGGGTTACTTCGGTTG, the RUNX1 binding intensity in test [1] came out at 1900; in test [3], 3510. For the same sequence, the ETS1 binding intensity in test [2] was found to be 591.

Regarding CTGACAGTTACTTCCTGTCTTTGTGGGCGATTGTGA, the RUNX1 binding intensity stood at 829 in test [1] and 2390 in test [3]. The ETS1 binding intensity in test [2] came out at 4620.

For ATACCGGCGCATCCGGATTTTGAAGCCGCAGTGGAC, the RUNX1 binding intensity in test [1] is 673; in test [3], 1200. Besides, the ETS1 binding intensity in test [2] worked out at 774.

As for GCAGAAACAGGAAGAGACAGGGCTGACCGCAGCAGG, the values for the RUNX1 binding intensity in test [1] and in test [3] were 1230 and 2340, respectively. Also, in test [2], the ETS1 binding intensity is 6300.

Turning to GAGCACAGGAAAAGCTGGTGCCAACCACAAGTGCTT, the RUNX1 binding intensity in test [1] amounted to 815; in test [3] it was 971. Also, the ETS1 binding intensity in test [2] was determined as 1130.

As to CGGGGATGGGATTTCCGGTGGTTTTTCTTCACTTTC, the RUNX1 binding intensity came to 851 in test [1] and 3240 in test [3]. For the same sequence, in test [2], the ETS1 binding intensity was determined as 4760.

Take GGTTCGCGGCTTCCGGGACATTTGTACCGCAGGGGG: the RUNX1 binding intensity in test [1] was determined as 759; in test [3] it was 1510. In test [2], the ETS1 binding intensity worked out at 2330.

As to TCCCGAGAGCCGGAAGCAGCCGCAGGCCCCGCCACA, the RUNX1 binding intensity in test [1] stood at 778; in test [3] it was 1330. For the same sequence, in test [2], the ETS1 binding intensity came to 4410.

As for CAGCTAGCCGGAAGAAGCTGCGGCGACAGCGTCCTG, the RUNX1 binding intensity in test [1] is 759; in test [3], 1020. Moreover, the ETS1 binding intensity in test [2] came to 2110.
